This is a sample that favours compounds with a hit; in the whole collection about 3.1% have one here.
FAS TE block: inhibitors of human fatty acid synthase thioesterase domain. P49327. inhibition, % at 15 µM. recombinant FAS-TE, OMFH fluorogenic substrate, fluorescence endpoint. actives 0.67% (n = 360,000);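 active = compounds whose normalised, plate-corrected inhibition of enzyme fluorescence in the single-dose primary screen is 50% or more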
Calb FLC: affects C. albicans growth with fluconazole; C. albicans CaCi-2 (fluconazole-resistant clinical isolate) + fluconazole, Alamar Blue growth, 48 h; growth inhibition, % (concentration not given with the values); actives 0.57% (n = 300,000);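 active = growth inhibition above about 58% in most replicates, limit read from the data, passing the limit was not always enough; inconclusive = exactly half the replicates above a set limit; inactive = most replicates below a set limit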;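 also: all wells also contain fluconazole at 8 µg/ml as a sub-toxic cotreatment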
NadD inh: blocks S. aureus nicotinate mononucleotide adenylyltransferase. actives 0.78% (n = 360,000). inhibition, % at 20 µM. purified NadD enzyme, colorimetric absorbance read-out. AID 602399; in the data active = inhibition above about 26%
Mot1-301 SUMO: SUMOylation pathway inhibition by Mot1-301 growth rescue; actives 1% (n = 320,000); AID 2716; growth rescue, % at 18.8 µM; S. cerevisiae Mot1-301 growth rescue, ATP luminescence, 38.5C; percent above DMSO median, 100 means doubled;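 active = every valid replicate shows activation above 250% relative to neutral control wells; inactive = the rest, any valid replicate at or below 250%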
ATG4B inhibitor: inhibitors of human ATG4B cysteine protease | actives 0.51% (n = 340,000) | ATG4B cleavage of LC3-PLA2, NBD-HPC fluorescence, 1 h | inhibition, % at 8.33 µM | Q9Y4P1 | AID 504462; in the data active = inhibition above about 40%
Target sequence (Q9Y4P1 whole entry, looked up): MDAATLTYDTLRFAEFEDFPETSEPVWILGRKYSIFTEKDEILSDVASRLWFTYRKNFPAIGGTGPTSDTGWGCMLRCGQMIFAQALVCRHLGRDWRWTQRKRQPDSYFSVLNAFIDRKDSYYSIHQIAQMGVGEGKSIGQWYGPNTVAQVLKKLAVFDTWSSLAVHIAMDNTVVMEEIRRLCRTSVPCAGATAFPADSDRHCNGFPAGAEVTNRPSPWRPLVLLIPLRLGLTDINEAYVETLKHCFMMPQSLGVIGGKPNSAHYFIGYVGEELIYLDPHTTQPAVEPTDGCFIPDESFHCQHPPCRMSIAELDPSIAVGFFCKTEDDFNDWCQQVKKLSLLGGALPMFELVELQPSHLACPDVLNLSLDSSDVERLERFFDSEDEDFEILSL
Each line names hits and unclear results; the compound was inactive in the other large screens.

NCCCCCc1nnc(SCC(=O)Nc2cccc(Cl)c2)o1	none
Cc1cc(Sc2nc(N)ncc2[N+](=O)[O-])ncn1	Calb FLC 105
COc1cccc(C2=NOC(C(=O)Nc3cc(C)on3)C2)c1 (configuration not stated)	none
CN1c2ccccc2-c2nc3ccccc3n2C1c1ccccn1 (configuration not stated)	none (no result: Mot1-301 SUMO)
Cc1ccc(S(=O)(=O)N(CC(=O)N=Nc2c(O)[nH]c3ccccc23)c2ccc(C)c(C)c2)cc1	NadD inh 32.3 (no result: Calb FLC)
CCOC(=O)c1ccccc1NC(=O)COC(=O)C1=COCCO1	Mot1-301 SUMO 286
NNC(=O)c1cccnc1Oc1ccccc1	none
COC(=O)c1ccc(NS(=O)(=O)c2cc(-c3cc(C)no3)ccc2OC)cc1	Calb FLC 87.6
O=C(CCS(=O)(=O)c1cccc2nsnc12)N1CCN(C(=O)c2ccco2)CC1	Calb FLC 57
CCCCC1=CC2=CC(=O)C(C)(OC(=O)CC)C(=O)C2=CN1CCOC (configuration not stated)	none
CS/C(=N\S(=O)(=O)c1ccc(N)cc1)NS(=O)(=O)c1cccs1	none (no result: Mot1-301 SUMO)
O=c1[nH]c(-c2ccc(F)cc2)nc2c1sc(=S)n2-c1ccccc1	Mot1-301 SUMO 966
O=C(CSc1nnc(-c2c[nH]c3ccccc23)o1)NCC1CCCO1 (configuration not stated)	Mot1-301 SUMO 285 (no result: Calb FLC)
Cc1cc(C)c(NC(=O)CCN2C(=O)c3ccccc3S2(=O)=O)c(C)c1	none
CCCc1cc(=O)oc2cc(OCC(=O)NC(Cc3ccc(Cl)cc3)C(=O)O)ccc12 (configuration not stated)	none
COc1cc(/C=C/C(=O)OCC(=O)NCCc2ccc(F)cc2)ccc1OC(F)F	none (no result: Calb FLC)
CC(C)Cc1ccc(-c2cc3nc(NCCOc4ccccc4)ccn3n2)cc1	none (no result: Calb FLC, Mot1-301 SUMO, ATG4B inhibitor)
CCC(=O)NC(c1cccs1)c1ccc2cccnc2c1O (configuration not stated)	Calb FLC 101
O=C(COC(=O)C1(c2ccc(F)cc2)CCCC1)NCc1ccco1	none
COc1ccc(NC(=O)CN(C)C(=O)c2c(-c3c(F)cccc3Cl)noc2C)cc1	Mot1-301 SUMO 688
COc1ccc(CC(=O)N(C)Cc2ccc(Cl)cc2)cc1S(=O)(=O)N1CCOCC1	none
O=C(CSc1nc2ccccc2n1CCc1ccccc1)c1ccc(O)c(O)c1	NadD inh 36.0 (no result: Calb FLC, Mot1-301 SUMO)
O=C(Nc1ccnn1C1CCN(Cc2cccc(OCCO)c2)CC1)C1CC1	none
CCc1ccc(C(=O)/C=C2\Sc3ccccc3NC2=O)cc1	Calb FLC inconclusive, ATG4B inhibitor 56
O=C(O)c1ccc(-c2nc(-c3ccc(Cl)cc3)cs2)cc1	Calb FLC 91.0 (no result: Mot1-301 SUMO)
CCCCc1cc(=O)oc2cc(OCC(=O)NCc3ccccn3)ccc12	Mot1-301 SUMO 322
Cc1onc(-c2c(Cl)cccc2Cl)c1C(=O)NNc1ccccc1	Mot1-301 SUMO 318
CCOC(=O)Cc1csc(NC(=O)c2cc(=O)c3ccccc3o2)n1	none
Cc1ccc(S(=O)(=O)NCCCNS(=O)(=O)c2ccccc2[N+](=O)[O-])cc1	none
CCCCC(=O)NC(c1ccc(N(C)C)cc1)c1ccc2cccnc2c1O (configuration not stated)	Calb FLC 94
C#CCOCCOCCOCCNc1nc(N2CCN(C(=O)CCCCCCCCCCNC(=O)[C@H]([C@@H](C)CC)n3cc(CCCCCN)nn3)CC2)nc(N2CCN(C(=O)CCCCCCCCCCNC(=O)[C@@H]([C@H](C)O)n3cc(C)nn3)CC2)n1	NadD inh 32.6 (no result: Calb FLC)
CCCN(CCC)S(=O)(=O)c1ccc(C(=O)Nc2nc(-c3ccccc3)c(C(=O)OCC)s2)cc1	none
Cc1cccc(C(=O)O/N=C/c2c(N3CCOCC3)n(C)c3ccccc23)c1	Calb FLC 83 (no result: FAS TE block, NadD inh, ATG4B inhibitor)
CCN1CCN(S(=O)(=O)c2ccc(Cl)c(C(=O)N(C)CCOc3ccc(Cl)cc3)c2)CC1	none
CC1(C(=O)NS(=O)(=O)c2ccc(F)cc2F)CCN1C(=O)C1CCCCC1 (configuration not stated)	none (no result: Calb FLC, Mot1-301 SUMO, ATG4B inhibitor)
CN(C)S(=O)(=O)Oc1cccc(C(=O)Nc2ccc(Cl)cc2)c1	Calb FLC 87 (no result: Mot1-301 SUMO)
Cc1ccc(N2NC(C)(c3cccs3)NC2=S)cc1 (configuration not stated)	Calb FLC 105
COc1ccccc1NC(=O)c1cc2cc(Br)ccc2cc1O	NadD inh 30
CS(=O)(=O)c1ccc(C(=O)Nc2ccc(N3CCCC3)cc2)c(Cl)c1	none
O=C(OCc1ccccc1Cl)c1cc([N+](=O)[O-])ccc1N1CCOCC1	none
CCC(C)Sc1cccc(-c2nc3ccc(C)cn3c2NC2CCCCC2)c1 (configuration not stated)	Mot1-301 SUMO 341

From PubChem
